# IL-1B inflam inh: blocks inflammasome-driven IL-1 beta release | THP-1 LPS/ATP IL-1B secretion, AlphaLISA, 16 h; stronger effect = lower value | activity change, % at 57.5 µM | actives 4.7% (n = 360,000) | AID 743279; in the data active = activity change below about -50%; inconclusive = mostly about -30% to -49%
#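 Secreted IL-1B measured by AlphaLISA bead assay after 16 h compound exposure of THP-1 cells; compounds (final up to 57.5 uM) added 1 h before LPS (250 ng/mL) and ATP (1.25 mM) stimulation; lower signal means less secretion.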
# HT1080 IDH1KD tx: toxicity to HT-1080 IDH1 knockdown cells (counter line) | HT-1080 IDH1 knockdown viability, ATP luminescence, 48 h | Potency, µM (top dose mostly 46.1 µM), hits mostly cytotoxic | actives 2% (n = 360,000) | AID 686971
#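 Cytotoxicity counter-line: IDH1KD HT-1080, 48 h, CellTiter-Glo. Curves classed by r2, magnitude and activity.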
# TDP1 cell CPT: growth inhibition of DT40 Tdp1-/-;hTDP1 cells with camptothecin (screen for TDP1 inhibitors) | actives 12% (n = 420,000) | chicken DT40 Tdp1-/-;hTDP1 cells + 20 nM CPT, ATP luminescence, 48 h | Potency, µM (doses to about 46.2 µM), usual class: inhibitors; note: nearly all actives have a fitted effect of over 55% in size
#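 Cell growth measured by CellTiter-Glo luminescence after a minimum 48 h, 37 C compound exposure with 20 nM CPT in Tdp1-knockout DT40 cells stably expressing hTDP1, seeded 400/well; qHTS titration format.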
# HT1080NT lethal: kills 2HG-producing HT-1080-NT fibrosarcoma cells. actives 1.6% (n = 360,000). HT-1080-NT fibrosarcoma viability, CellTiter-Glo ATP luminescence, 48 h. Potency, µM (highest dose often 46.1 µM), actives largely listed as cytotoxic;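 note: NT is the 2HG producing partner of a matched IDH1 knockdown line; nearly all actives have a fitted effect of over 55% in size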
#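 Luminescent CellTiter-Glo readout after 48 hours of compound exposure at 37 degrees C defined viability of HT-1080-NT cells. Activity was normalized to DMSO wells and cell-free media wells; concentration-response curves were fitted and assigned curve classes.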
# DT40 TDP1 no CPT: qHTS for Inhibitors of human tyrosyl-DNA phosphodiesterase 1 (TDP1): qHTS in cells in absence of CPT | DT40 Tdp1-/- hTDP1 cells, no CPT, ATP luminescence, 48 h | Potency, µM (doses to about 46.2 µM), usual class: inhibitors | actives 15% (n = 420,000) | AID 686978, 2013; note: nearly all actives have a fitted effect of over 55% in size
#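 No-CPT arm: Tdp1-/-;hTDP1 DT40 cells (400/well) plus compounds, incubated ≥48 hr at 37 °C. Readout CellTiter-Glo luminescence.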
# Hits are given with their value; - = inactive; ? = inconclusive; . = no result given; ! = a repeat was not active; [ ] = another dose, or the depositor's remark. Shown are actives, neighbours in structure and some others; about 19% of the full set was active somewhere. Unless noted, calls come from the whole dose curve; as a rule, active = well fitted curve in the direction sought with a large enough effect; inconclusive = small, poorly fitted or top-dose-only effect, or another doubt; inactive = no such curve, though single readings can be large; an effect the other way counts as inactive or inconclusive.
SMILES,IL-1B inflam inh,HT1080 IDH1KD tx,TDP1 cell CPT,HT1080NT lethal,DT40 TDP1 no CPT
CCCNC(=O)N[C@H]1CC[C@@H](CCn2cc(-c3cccc(F)c3)nn2)O[C@@H]1CO,-,-,-,-,-
COCCNC(=S)N/N=C/c1c2ccccc2cc2ccccc12,-,-,3.7µM,-,4.1µM
CCCN1CCC(N2CCN(c3ccc([N+](=O)[O-])cc3)CC2)CC1,-,-,?,-,21µM
CCNC(=O)C1(C)CCCN(Cc2ccccc2-c2ccccc2)C1 (configuration not stated),-,-,?,-,?
CC(C)=C1C2CCC1C1C(=O)N(c3ccc4c(c3)OCO4)C(=O)C21 (configuration not stated),-,-,-,-,-
CCC(=O)N1CCc2cc(S(=O)(=O)N(CC)c3cccc(C)c3)ccc21,-,-,?,-,?
COc1ccc(-c2cn3c(n2)sc2cc(C(=O)NCCC4=CCCCC4)ccc23)cc1,.,.,?,.,13µM
Cc1ccc(-c2noc(CSc3nnc(-c4ccncc4)n3-c3ccc(C)cc3)n2)cc1,-,?,21µM,-,16µM
COc1ccc2[nH]c(C)c(CCN(Cc3cccs3)C(=S)Nc3ccccc3)c2c1,-50,-,?,-,?
Cn1c(CSCc2ccc(F)cc2)nnc1SCC(=O)Nc1nccs1,-,-,10µM,-,13µM
O=C(NN=C1CCCCCC1)c1ccc(Cl)s1,-,-,-,-,-
Cc1cccc(/C=C/c2onc(C)c2[N+](=O)[O-])n1,-96.7,6.51µM,2.59µM,?,2.59µM
COc1ccc(Cc2nnc(NC(=O)c3ccc(OC)c(OC)c3)s2)cc1,-,-,23µM,-,23µM
CC(=O)Nc1ccc(S(=O)(=O)N2CCN=C2SCc2cccc(C)c2)cc1,-,-,?,-,?
CCCCCCCCCCS(=O)(=O)N/N=C/c1ccc(O)cc1,?,?,16µM,?,?
Cn1nccc1-c1coc2c(C(=O)NCc3ccccc3)cccc12,-,-,?,-,?
CCCCCN(C(=O)CCC(=O)OCC(=O)c1ccc(F)c(F)c1)c1c(N)n(CCCC)c(=O)[nH]c1=O,-,-,-,-,-
Cc1ccc(NC(=O)CN2CCN(S(=O)(=O)c3ccc(F)cc3)CC2)cc1C,-,-,?,-,-
CN(Cc1ccccc1)C(=S)NC(=O)c1cccs1,-,-,?,-,?
Cc1cccc(NC(=O)c2ccc(OCc3c(C)noc3C)cc2)n1,-,-,?,-,13µM
CN1CCc2c(c3ccccc3n2C)C1,?,-,-,-,-
COCCCNC(=O)Cc1c(C)c2c(cc(C)c3c(C)c(C)oc32)oc1=O,-,-,?,-,13µM
O=C(NC[C@@H]1CCCN2CCCC[C@H]12)c1cnn(-c2nccc(-c3cc4ccccc4o3)n2)c1C1CC1,.,.,-[9.04 µM],.,-
CCOc1ccc(NC(=O)Cc2c[nH]c3ccccc23)cc1,.,.,-,.,-
COc1cc(Nc2c3c(nc4ccccc24)CCC3)cc(OC)c1OC,-,2.1µM,1.8µM,1.5µM,2.1µM
SMILES,IL-1B inflam inh,HT1080 IDH1KD tx,TDP1 cell CPT,HT1080NT lethal,DT40 TDP1 no CPT
C=CCN1C(c2ccc(OCC)cc2)=CS/C1=C(\C#N)c1nnc2n1CCCCC2,-,?,?,?,29µM
Cc1cc(N2CCN(C(=O)c3ccco3)CC2)n2ncc(-c3ccccc3)c2n1,-,-,23µM,-,16µM
Cc1ccc(Cn2c(C)c3cnn(CC(=O)O)c(=O)c3c2C)cc1,.,.,-,.,-
Cc1cccc(/C=C2/Sc3ccc(C(=O)NCCN4CCCC4)cc3NC2=O)c1,?,-,?,-,23µM
Cc1nn(CCC(N)=S)c2nc(-c3cccs3)cc(C(F)(F)F)c12,-,-,?,-,?
O=C(CN1CCN(C/C=C/c2ccccc2)CC1)NCc1ccc(Cl)cc1,-,?,5.8µM,?,4.61µM
Cc1ccccc1C(OCCN(C)C)c1ccccc1 (configuration not stated),-,-,23µM!,-,?
CC(=O)c1cc(-c2ccccc2)n(CCC(=O)NC2CCCCCCC2)c1C,-,-,?,?,23µM
CC1=C(c2ccccc2)C(=S)NC(C)(C)C1,-,33µM,-,-,-
O=C1CN(c2ccccc2F)C(=O)CN1c1ccccc1F,-,-,-,-,-
Cc1ccc(S(=O)(=O)N2CCC(C(=O)N/N=C/c3ccncc3)CC2)cc1,-,-,-,-,-
COc1ccccc1NS(=O)(=O)c1cccc(C(=O)N/N=C/c2cn(-c3ccccc3)nc2-c2ccccc2)c1,-,-,?,?,?
COc1ccccc1CNS(=O)(=O)c1ccc2[nH]c3c(c2c1)CCCCC3,.,.,10µM,.,7.3µM
Nc1ccc(SC(F)(F)F)cc1,-,-,-,-,-
CCOc1ccccc1NC(=O)C(Cc1ccccc1)NS(=O)(=O)c1ccc(Br)s1 (configuration not stated),.,.,23µM,.,?
O=[N+]([O-])c1ccc(C=NNc2ccc(S(=O)(=O)O)cc2)cc1,-,-,-,-,-
N/C(=N\N=C\c1cccs1)SC1CC(=O)N(c2ccc(Br)cc2)C1=O (configuration not stated),-,?,-,-,?
CS(=O)(=O)c1ccc(Cl)c(NC(=O)C2CCCN(C(=O)c3ccc(Cl)cc3)C2)c1 (configuration not stated),-,-,-,-,-
CCOC(=O)c1cc(-c2ccc(F)cc2)n(CC(=O)NC2CCCCC2)c1C,.,.,-,.,?
O=C(COC(=O)c1ccc(O)cc1)Nc1ccccc1-c1ccccc1,-,-,?,-,21µM
O=c1[nH]c(=S)c2[nH]c(=S)n(-c3ccccc3)c2[nH]1,-,-,-,-,-
COC(=O)C1CCCCN1Cc1ccc2c(c1)CN(C1CCSCC1)CCO2 (configuration not stated),.,.,-[9.04 µM],.,-
CC(OC(=O)c1ccc2ccccc2c1)C(=O)N(C)Cc1ccccc1 (configuration not stated),-,-,?,-,21µM
COc1cccc(N2CCN(C(=O)c3ccc4c(=O)n(CCc5ccccc5)c(=O)[nH]c4c3)CC2)c1,.,.,14.6µM,.,7.31µM

# Compound activity from PubChem.
